This note sets out measurements from PubChem BioAssay (NCI).

The panel holds about 83,000 compounds, 20% with a hit somewhere; the sample as a whole holds those more often.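 Each cell line was grown in a 96-well plate and treated with one concentration of compound for 48 hours. Values below 10 were considered active.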 Calls of active or inactive are those of the source.

The subject of the assay is MDA-MB-468 breast. The experiment in a line: NCI-60 one-dose screen, 48 h (100 = growth as untreated, 0 = no growth, -100 = all killed). The conditions noted are these: 10 µM unless noted.
Take `Fc1ccc(C2CC(c3cccc(Nc4ccncc4)c3)=NN2c2ccccc2)cc1` (stereo unspecified): the growth was -2.33% (active).
The result for `CN(C)CCOc1ccc2c(c1)C(=O)/C(=C\c1ncc([N+](=O)[O-])n1C)C2` reads -78.5% (active).
`COC1=CC(c2ccc[nH]2)=N/C1=C\c1[nH]c(C)c(C(=O)CCC(=O)Oc2ccc3c(c2)CCC2C3CC[C@]3(C)C(=O)CC[C@@H]23)c1C` (stereo partly specified): the growth was 76.3% (inactive).
In the case of `O=c1ccn(C2OC(CO)C(O)C2F)c(=O)[nH]1` (stereo unspecified), the growth is 105% (inactive).
In the case of `COc1ccc(-c2nc3cc(Cl)c(Cl)cc3n2CC(=O)N=Nc2c(O)[nH]c3ccc(Cl)cc23)cc1`, the growth was -40.1% (active).
The result for `Oc1ccc(-c2cnc(-c3ccccc3)[nH]2)c(O)c1` reads 109% (inactive); that for `COC(=O)[C@]1(C)CCC[C@]2(C)c3ccc(C(C)C)cc3C(=O)[C@@H](Br)[C@@H]12`, 78.3% (inactive).
Regarding `Oc1c(CNCCNCc2cc(Cl)cc(Cc3ccccc3)c2O)cc(Cl)cc1Cc1ccccc1`, the growth was 24.2% (inactive).
Turning to `O=c1cc(C2NNC(=S)N2)c2ccc3ccccc3c2o1` (stereo unspecified), the growth was 128% (inactive).
As for `CCN(CC)CCOC(=O)C(c1ccccc1)(c1ccccc1)C(C)C`, the figure is 80% (inactive).
As for `COc1cccc(-c2cnco2)c1OCc1c(C)c(COc2c(OC)cccc2-c2cnco2)c(C)c(COc2c(OC)cccc2-c2cnco2)c1C`, the figure is 59% (inactive); as for `CCN(CC)CCNc1nc2ccccc2c2c(=O)c3cc(Cl)ccc3sc12`, 56.2% (inactive).
Regarding `O=[N+]([O-])c1cccc(SSc2cccc([N+](=O)[O-])c2)c1`, the growth is 109% (inactive).
For the molecule `C#CCOc1ccc2ncnc(Nc3ccc(NC(=O)CCl)cc3)c2c1`, the growth is -57.7% (active).
As for `Cc1ccc(/C=C2\C(=O)N(C)c3ccc(S(=O)(=O)Nc4ccc(C(C)(C)C)cc4)cc32)s1`, the figure is 41.8% (inactive); as for `Cc1cc(N/N=C/c2nc(-c3ccccc3)oc2C)c2cc(Br)ccc2n1`, 35.7% (inactive).
With `O=C(OCc1nc2nc(Cl)nc(N3CCOCC3)c2[nH]1)n1ccnc1`, the growth was -26.9% (active).
As to `CCN1C(=O)N(CC)C2SC(N/N=C/c3ccc(OC)cc3)=NC21` (stereo unspecified), the growth is 32.2% (inactive).
As for `C#CCN(CCCOc1ccc(Cl)cc1Cl)CCCSC(=O)CCCCCN1/C(=C\C=C2/CCCC(/C=C/C3=[N+](CCCCCC(=O)[O-])c4ccccc4C3(C)C)=C2Cl)C(C)(C)c2ccccc21`, the figure is 12.8% (inactive); as for `COc1cc(C(=O)NN=C2c3ccccc3-c3ccccc32)cc(OC)c1OC`, -3.4% (active); as for `O=C(Nc1ccccc1O)c1ccc(CNc2ccnc(C(F)(F)F)c2)cc1`, 90.7% (inactive).
Turning to `C#Cc1ccc(NC(=O)c2ccc(/C=C/C(=O)c3nccn3C)cc2)c(F)c1`, the growth was 32.3% (inactive).
The result for `COCCn1cc(-c2csc(-c3c[nH]c4ccccc34)n2)c2cccnc21` reads -6.7% (active).
The result for `O=C(/C=C/c1c(Cl)nc2sccn12)c1nccs1` reads 75.7% (inactive).
The result for `CC(=O)c1cc2c(c(O)c1C)C(=O)C(=O)c1c(O)cccc1-2` reads -58% (active); that for `[Ag].[Ag].[NH-]S(=O)(=O)c1ccc(N=Nc2cc(N=Nc3ccc(S([NH-])(=O)=O)cc3)c3c(NC(=O)C(Cl)Cl)cccc3c2OC(=O)C(Cl)Cl)cc1.[c-]1nccs1.[c-]1nccs1`, 61.4% (inactive).
Take `CC(O)c1cccc(/C(N)=N/C(N)=N/c2nc3ccccc3s2)c1` (stereo unspecified): the growth is 103% (inactive).
Turning to `COc1ccc(SC2c3ccc(O)cc3Oc3nc(N)c(C#N)c(N)c32)cc1` (stereo unspecified), the growth is 89.6% (inactive).
As for `O=C(CCCn1c2c(sc3ccccc32)c(=O)n2nnc(-c3ccccc3)c12)NCCc1cnc[nH]1`, the growth is -91% (active).
The result for `O=C1C(Cl)=C(NCCCCCCNC2=C(Cl)C(=O)c3ccccc3C2=O)C(=O)c2ccccc21` reads 89.2% (inactive); that for `O=C(Nc1ccc(Nc2ncccn2)cc1)NC1C=c2ccccc2=CC1` (stereo unspecified), 110% (inactive); that for `C=C1CC2(OC1=O)C(=O)N(CCCN1C(=O)C3(CC(=C)C(=O)O3)c3ccccc31)c1ccccc12` (stereo unspecified), -34% (active).
As for `Cn1cc(-c2nn3cc(-c4ccncc4)nc3s2)c2cc(F)ccc21`, the figure is 54.6% (inactive); as for `Cc1cccc(CC(=O)c2ccccc2)n1`, 92.8% (inactive).
As for `COCCn1c(-c2csc(-c3cn(C)c4ccc(OC)cc34)n2)cc2cccnc21`, the figure is 37.9% (inactive); as for `NC(=S)N/N=C(/C=C/c1cn(-c2ccccc2)nc1-c1ccc(Cl)cc1)c1cc2ccccc2oc1=O`, 52.2% (inactive).
